Experimental findings from PubChem BioAssay AID1347070 (National Center for Advancing Translational Sciences (NCATS), 2019) are described below.

Each structure is given as a SMILES string. In all, about 94,000 compounds went through this assay and about 20 (0.02%) were called active. Inconclusive results (about 1%) are left out. These entries were drawn from the full list. A number with no mark means an inactive call. Calls follow the shape of the dose curve; as a rule, active = well fitted activation curve with a large enough effect; inconclusive = small, poorly fitted or top-dose-only effect; inactive = flat fitted curve, though single readings scatter.

This test is described as follows: qHTS of alpha-syn Inhibitors: NCGC Sytravon Library Screen. Also: 0% is about no effect. The note with it: S. cerevisiae alpha-synuclein toxicity rescue, BacTiter-Glo growth, 24 h; series mostly up to 46.1 µM; growth rescue (activation): at the top concentration. The text has this: The goal of this project is to identify new chemical probes capable of reversing the toxicity associated with the Parkinson disease-related protein, alpha-synuclein. Compounds will be selected on their ability to restore growth in yeast cells expressing toxic levels of alpha-synuclein. These compounds will provide a complementary approach to deciphering the tangled mechanisms of toxicity and protection that we have uncovered through genome-wide genetic screens and are beginning to uncover in a large-scale proteomics analysis with mass spectroscopy. To this end, a miniaturized assay was developed to be screened against the Molecular Libraries Small Molecule Repository (MLSMR) to discover alpha-synuclein inhibitors. […] The phenotype of interest will be that of an Activator and this screen is run against the NCGC Sytravon Library collection. NIH Chemical Genomics Center [NCGC] NIH Molecular Libraries Probe Centers Network [MLPCN] MLPCN Grant: NS060957 Assay Submitter (PI): Susan Lindquist, Whitehead Institute/MIT
Dispense 2.5 microL yeast galactose medium per 1536-well plate, pin compound, dispense 2.5 microL alpha-synuclein expressing yeast in galactose medium at OD600=0.02 (pregrown in raffinose medium to mid-log phase) per well, incubate for 24 hr at 30 deg C, and cell growth will be measured using 5 microL of Bactiter/Glo reagent to entire plate and read using Luminescence Protocol in ViewLux.
For orientation: qHTS replaces the single test concentration by a dilution series.
On to `CCOC(=O)c1sc(NC(=O)c2sc(C)nc2C)nc1C`, for which the “growth rescue (activation)” value is -1.28%.
With `CCN(CC(=O)NCCc1ccccc1)S(=O)(=O)c1ccccc1`, the “growth rescue (activation)” value is 17.5%.
Consider `CCc1ccccc1OCC(=O)Nc1ccc2c(c1)OCCO2`, for which the “growth rescue (activation)” value is 3.32%.
The result for `CCN(CC)CCn1c2c(c(SCC(=O)Nc3ccc(C(C)C)cc3)nc1=O)CCC2` reads 8.84%.
For the molecule `CCC(=O)c1ccc(OCC(=O)N(CC)CC2COc3ccccc3O2)cc1` (stereo not given), the “growth rescue (activation)” value was 6.47%.
The result for `CC(=O)Nc1ccc2nc(NC(=O)CS(=O)(=O)c3ccc(F)cc3)sc2c1` reads -3.04%; that for `COc1ccc(NC(=O)CCC(=O)Nc2cc(OC)c(NC(=O)c3ccco3)cc2OC)c(OC)c1`, 9.61%.
The result for `COc1cc(NC(=O)CN(C)S(=O)(=O)c2ccc3nc(C)sc3c2)cc(OC)c1` reads 2.95%; that for `CCCCn1c(SCC(=O)N2CCOCC2)nc2c1c(=O)n(C)c(=O)n2C`, -3.16%; that for `CSc1nnc(C2CCCN(CC(=O)Nc3ccccc3N3CCOCC3)C2)n1C(C)C` (stereo not given), 9.2%.
Then `Cc1cc2cc3n(c2nn1)N=C(Cl)CC3`, with -2.87%; and `CCOc1ccc(-c2n[nH]c(C)c2-c2ccccn2)c(O)c1`, with -4.58%; and `O=C(Nc1cc(F)ccc1F)c1ccc2c(=O)n3c(nc2c1)CCC3`, with -5.44%.
With `COc1ccc(NC(=O)CC2C(=O)NC3CCCCC3N2C(=O)c2ccc(F)cc2)cc1` (stereo not given), the “growth rescue (activation)” value is 5.79%.
`O=C(Nc1ccc(F)c([N+](=O)[O-])c1)C1CCCO1` (stereo not given): the “growth rescue (activation)” value is 9.96%.
As for `CCOC(=O)c1[nH]cnc1C(=O)Nc1ccccc1C`, the “growth rescue (activation)” value was -6.47%.
Turning to `O=C(c1ccccc1)N1CCN(C(=O)c2cc3nc(-c4ccccc4)cc(C(F)(F)F)n3n2)CC1`, the “growth rescue (activation)” value is 9.69%.
Then `O=S(=O)(Nc1ccccc1Br)c1cccs1`, with 5.51%.
Consider `O=C(Nc1ccccc1C(=O)N1CCCCC1)c1ccco1`, for which the “growth rescue (activation)” value is 7.96%.
`COc1cccc(N2CC(NS(=O)(=O)c3cccs3)CC2=O)c1` (stereo not given): the “growth rescue (activation)” value was 1.66%.
The result for `Cc1cn([C@H]2C[C@H](O)[C@@H](CNC(=O)[C@H](N)Cc3cccnc3)O2)c(=O)[nH]c1=O` reads 3.32%.
Then `COC(=O)c1cc(OCC(=O)NC2CCCc3ccccc32)cc(C(=O)OC)c1` (stereo not given), with 4.38%; and `O=C(Cc1ccccc1)NNC1CC(=O)N(c2ccc(Br)cc2)C1=O` (stereo not given), with -7.94%; and `CCOC(=O)C1=C(c2ccccc2)NC(=S)NC1c1ccc(Cl)cc1` (stereo not given), with 6.93%.
Consider `COc1ccc(-n2c(-c3ccc(Cl)cc3)n[nH]c2=S)c(OC)c1`, for which the “growth rescue (activation)” value was 2.94%.
The result for `COc1ccc(CC(=O)NC(C)CCc2ccccc2)cc1` (stereo not given) reads 10.7%; that for `C/C(CC(=O)NC(C)c1ccccc1)=N\NC(N)=S` (stereo not given), 5.9%; that for `CN(C)c1ccc(C(=S)N2CCN(C(=S)Nc3ccc(Cl)cc3)CC2)cc1`, -0.752%.
Regarding `CCCOc1ccc(/C=N/NC(=O)C2CC2)c(OCCC)c1`, the “growth rescue (activation)” value was 8.78%.
Take `CCOC(=O)Cc1ncccc1C(=O)Nc1ccc(OC)cc1`: the “growth rescue (activation)” value was 6.95%.
